Assay results published in PubChem BioAssay (NCI).
About 83,000 compounds went through this panel and 20% of them were active in at least one assay; those are over-represented in the sample as a whole.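 The test compound was applied at a single concentration to cells in 96-well plates for 48 hours, and percent growth was recorded.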 Unmarked numbers belong to inactive results. Active and inactive are the calls of the source.

Each compound was assayed on OVCAR-3 ovarian (assay: NCI-60 one-dose screen, 48 h (100 = growth as untreated, 0 = no growth, -100 = all killed)). Conditions: 10 µM unless noted.
Procedure: Growth inhibition of the OVCAR-3 human tumor cell line is measured as a screen for anti-cancer activity. Cells are grown in 96 well plates and exposed to the test compound for 48 hours. Compounds are tested at a single concentration, which is 10^-5 M for most compounds. The reported endpoint is percent growth (GI% or GIPRCNT), where numbers from 0 - 100% represent growth inhibition, and numbers from -100% - 0 represent cell death. For example, a value of 40 represents 60% growth inhibition. A value of 0 means no net growth occurred over the course of the experiment. A value of -40 indicates 40% of cells at the beginning of the experiment died by the end of the experiment. A value of -100 means all cells are dead at the end of the experiment.
NCI-60 Human Tumor Cell Lines Screen was performed using the standard one-dose NCI protocol, which is described in more detail at https://dtp.cancer.gov/discovery_development/nci-60/default.htm.
Compounds with GIPRCNT values below 10 were considered active. Activity score was based on GIPRCNT using the following formula: […]
Score is 0 for GIPRCNT values of 100 or above, 50 for GIPRCNT values of 0, and 100 for GIPRCNT values of -100.

With `COc1ccc2nc3c(n2c1)C(=O)C(=O)c1ccccc1-3` the growth was -22.8% (active).
In the case of `CCOC(=O)c1c(C(F)(F)F)n([O-])c2ccc(Cl)cc2[n+]1=O`, the growth is reported as -70.5% (active).
`C#CCN(CCCOc1ccc(Cl)cc1Cl)CCCSC(=O)CCCCCN1/C(=C\C=C2/CCCC(/C=C/C3=[N+](CCCCCC(=O)[O-])c4ccccc4C3(C)C)=C2Cl)C(C)(C)c2ccccc21` was tested, and the growth was 1.44% (active).
`C#C[C@@]1(O)[C@@H](CO)O[C@@H](n2cc(I)c3c(N)ncnc32)[C@@H]1O` was tested, and the growth was -17.8% (active).
For `Nc1c(C(=O)Nc2cccc3ccccc23)sc2nc3c(cc12)CCCCCC3`, the growth was -36.8% (active).
In the case of `C=C1C(=O)O[C@H]2[C@H]1CC/C(COC(=O)c1cc3ccccc3o1)=C\CC[C@@]1(C)O[C@@H]21`, the growth is reported as -87.4% (active).
`Cc1c(Cl)cccc1NC(=O)c1sc2nc3c(cc2c1N)CN(Cc1ccccc1)CC3` was tested, and the growth was 0.716% (active).
With `COc1ccc(/C=C(/C(=O)N2CCCC2)c2cc(OC)c(OC)c(OC)c2)cc1` the growth was 5.36% (active).
For `COC(=O)CCc1n(Cc2ccc3ccccc3c2)c2ccccc2[n+]1Cc1ccc2ccccc2c1`, the growth was -14.2% (active).
In the case of `CC(=O)ON1CCCC(P(=O)(OCOC(=O)C(C)(C)C)OCOC(=O)C(C)(C)C)C1=O` (stereo not given), the growth is reported as 2.58% (active).
In the case of `CC1=C(CCCOC(=O)NCCCl)C2=C(C)C3(CC3)[C@@](C)(O)C(=O)C2=C1`, the growth is reported as 2.71% (active).

Point of comparison: `Cc1cc2ccccc2c[n+]1CC(=O)c1ccc(-c2ccccc2)cc1`, growth 31.9%. Against it:
- CCOC(=O)C(=Cc1c(-c2ccccc2)[nH]c2ccccc12)C(=O)OCC — higher, 38%
- CCOC(=O)NCCc1nc2c([nH]1)c(=O)n(C)c(=O)n2C — higher, 113%
- CCCCC(=O)Nc1c(C(=O)Nc2ccccc2)sc2nc3c(cc12)C(OC(=O)CCCC)CCC3 (stereo not given) — higher, 102%
- COc1ccc(NC(=O)c2ccc(Nc3ncnc4[nH]c(C)c(C)c34)cc2)cc1 — higher, 103%
- O=c1c2ccccc2oc2ccc(OCCCCCCN3CCCCCC3)cc12 — higher, 59.8%
- CCCCOc1nc2ccc(C)cc2cc1/C=C/C(=O)/C=C/c1ccc2c(c1)OCO2 — higher, 74.6%
- C=C1C(=O)O[C@H]2[C@H]1CC/C(COC(=O)NCc1nc3ccccc3[nH]1)=C\CC[C@@]1(C)O[C@@H]21 — lower, 22%
- O=c1[nH]nc(-c2ccccc2)c2sc(NC(=S)Nc3ccc(Cl)cc3)nc12 — higher, 97.5%
- NCCCn1c2c(c3cc(-c4ccn[nH]4)ccc3c1=O)C(=O)c1ccccc1-2 — higher, 59%
- NC(=N\N=C\c1ccccc1O)/C(N)=N/N=C/c1ccccc1O — higher, 63.1%
- O=C(/C(=C/c1ccc([N+](=O)[O-])cc1)SCc1ccc(F)cc1)c1ccc(Cl)cc1 — higher, 70.5%
- OCCNc1nc(NCCO)nc(Nc2ccc(C3=NN(c4cc(Cl)cc(Cl)c4)C(c4ccccc4)C3)cc2)n1 (stereo not given) — lower, 26.2%
- Cc1nc(C)c(C)nc1C — higher, 109%
- COc1ccc2oc(=O)cc(-c3nc4ccc(N)cc4[nH]3)c2c1 — higher, 86.2%
- Nc1cccc(C(=O)Nc2ccc3c(O)c(N=Nc4ccc(N=Nc5ccc(S(=O)(=O)O)cc5)cc4)c(S(=O)(=O)O)cc3c2)c1 — higher, 102%
- O=C(O)C(C(=O)O)c1cccc2ccccc12 — higher, 112%
- CC[C@]12C=CCN3CC[C@@]4(c5cc(NC(=O)CCC(=O)O[C@H]6CC[C@H]7[C@@H]8CC[C@H]9CC(=O)CC[C@]9(C)[C@H]8CC[C@]67C)c(OC)cc5N(C)[C@H]4[C@@](O)(C(=O)OC)[C@@H]1OC(C)=O)[C@@H]32 — higher, 73.2%
- C=C1C(=O)O[C@H]2[C@H]1CC/C(COC(=O)Nc1nc3ccccc3[nH]1)=C\CC[C@@]1(C)O[C@@H]21 — lower, 17.3%
- C1=CC2=CC=C3C=CC=C4C(c5nc6c7ccccc7c7ccccc7c6[nH]5)=CC(=C1)C2C34 (stereo not given) — higher, 93.4%
- C=C(C)[C@@H]1CCC=C2CC[C@]3(C)[C@H](CC[C@@H]4[C@@]5(C)CCCNC(C)(C)[C@@H]5CC[C@]43C)[C@H]21 — higher, 41.2%
- CC[C@H](Nc1ncnc2nc[nH]c12)c1nc2cccc(CC(=O)c3ccc(C(=O)NO)cc3)c2c(=O)n1-c1ccccc1 — higher, 76.9%
- O=c1[nH]c2ccccc2cc1-c1nc2ccncc2[nH]1 — higher, 90.9%
- O=C(/C(=C\c1c(-c2ccccc2)[nH]c2ccccc12)S(=O)(=O)c1ccccc1)c1ccccc1 — higher, 56.3%
- C=C(C)[C@@H]1CC[C@]2(C(=O)N3CCN(C)CC3)CC[C@]3(C)[C@H](CC[C@@H]4[C@@]5(C)C/C(=C/c6ccco6)C(=O)C(C)(C)[C@@H]5CC[C@]43C)[C@@H]12 — higher, 88.1%
- Cc1cc(C)nc(NS(=O)(=O)c2ccc(Nc3ccc4c5c(n(CCCN(C)C)c(=O)c4c3)-c3ccccc3C5=O)cc2)n1 — higher, 83.7%
- Oc1ccccc1-c1nc2c3ccccc3c3ccccc3c2o1 — higher, 97.2%
- COc1cc(NCC(=O)Nc2cc(Nc3ccc(C)cc3)ncn2)c(Cl)c(OC)c1Cl — higher, 84.3%
- O=C1[C@@H](OS(=O)(=O)CC(F)(F)F)[C@H](c2ccc(F)cn2)N1c1cc2c3ccccc3ccc2c2ccccc12 — higher, 49.3%
